Results published in PubChem BioAssay AID485364 (National Center for Advancing Translational Sciences (NCATS), 2010).
Values joined by “and” are separate entries in the source; they are usually repeats but may differ in a detail not shown here. Equal values may be shown once. Out of some 360,000 compounds screened, about 11,000 (3.1%) were called active. Not shown: some 4% with an inconclusive outcome. The call rests on the fitted dose curve; in most records, active means well fitted inhibition curve with a large enough effect; inconclusive means small, poorly fitted or top-dose-only effect; inactive means no such curve, though single readings can be large or run the other way. The entries come from a sample that favours actives as a whole. Where a call stands in place of a potency, no number is given.
Further: nearly all actives have a fitted effect of over 60% in size.
Potency means the concentration at half of the fitted maximal effect.

Each compound was assayed against Schistosoma mansoni thioredoxin glutathione reductase (TGR) (UniProt Q962Y6) (assay: qHTS Assay for the Inhibitors of Schistosoma Mansoni Peroxiredoxins). Settings: purified TGR, DTNB reduction, TNB absorbance 405 nm; series mostly up to 114 µM.
Procedure, shortened: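 First, TGR (20 nM dispensed) and NADPH were mixed with compound. Second, a 15 min room-temperature incubation followed. Third, further NADPH and then DTNB were added to start the reaction. Finally, TNB absorbance was monitored kinetically.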
With `Cn1c(SCc2c(F)cccc2Cl)nnc1-c1cnccn1` the Potency was “inactive”.
`CCn1c2ccc(F)cc2c2nnc(SCCN3CCOCC3)nc21` was tested, and the Potency was “inactive”.
For `Cc1nc2ccn(Cc3cccs3)c(=O)c2cc1C(=O)NCc1ccc(Cl)cc1`, the Potency was “inactive”.
`Cc1ccc(NC(=O)CN2C(=O)CC(C)Sc3ccccc32)c(C)c1` (stereo unspecified) was tested, and the Potency was “inactive”.
With `COc1ccc(-c2cc(C(=O)NCc3cc(OC)c(OC)c(OC)c3)[nH]n2)cc1` the Potency was “inactive”.
With `Cc1cc(C)c(OCC(=O)N/N=C/c2ccco2)c(C)c1` the Potency was “inactive”.
`O=C(O)c1ccc2c(c1)N(Cc1ccc(F)cc1)C(=O)c1ccccc1S2=O` (stereo unspecified) was tested, and the Potency was “inactive”.
In the case of `COc1ccc(NC(=O)CN(C)C(=O)c2n[nH]c3ccccc23)cc1`, the Potency is reported as “inactive”.
In the case of `Cc1cccn2c(=O)c(C=O)c(Nc3ccc(S(N)(=O)=O)cc3)nc12`, the Potency is reported as “inactive”.
For `Cc1ccc(Cl)cc1N1CCN(C(=O)c2cnc3c(-c4ccc(F)cc4)c(C)nn3c2C)CC1`, the Potency was “inactive”.
`O=C(NCCCN1CCOCC1)c1ccc2c(c1)N(Cc1cccc(F)c1)C(=O)c1ccccc1S2` was tested, and the Potency was 22.4 µM (active).
With `O=C(NCc1ccccc1Cl)C1=Cc2cc(Br)ccc2OC1` the Potency was “inactive”.
`CN(C(=O)COC(=O)c1cc(-c2ccco2)nc2ccccc12)C1CCS(=O)(=O)C1` (stereo unspecified) was tested, and the Potency was 3.55 µM (active).
`O=C(C1CCCO1)N1CCC(c2nc3ccccc3[nH]2)CC1` (stereo unspecified) was tested, and the Potency was “inactive”.
With `Cc1cccc(C)c1NC(=O)CSc1nc2c([nH]1)c(=O)n(C)c(=O)n2C` the Potency was “inactive”.
For `COCc1cc(C(C)=O)ccc1OC`, the Potency was “inactive”.
`N#CCCN1CCN(S(=O)(=O)c2ccc(S(=O)(=O)N3CCCC3)cc2)CC1` was tested, and the Potency was “inactive”.
`Oc1c(Cl)cc(Cl)cc1/C=N/c1ncn[nH]1` was tested, and the Potency was 20 µM (active).
In the case of `O=C1CCCC(O)=C1N=Nc1ccc(S(=O)(=O)N2CCOCC2)cc1`, the Potency is reported as 44.7 µM (active).
For `O=C(NC1CCCCC1)c1ccc(-c2ccc(Cl)cc2)o1`, the Potency was 35.5 µM (active).
With `Cc1ccc(SCC(=O)NC(=O)NCc2ccco2)c(C)c1` the Potency was “inactive”.
In the case of `O=C(CCl)Nc1cccc(CP(=O)(c2ccccc2)c2ccccc2)c1`, the Potency is reported as 11.2 µM (active).
In the case of `COC1=C(N2CCOCC2)C(=O)c2ccccc2C1=O`, the Potency is reported as 17.8 µM (active).
`O=C(Nc1nc2ccc(F)cc2s1)c1nc(SCc2ccccc2F)ncc1Cl` was tested, and the Potency was “inactive”.
For `O=C(O)CCC(=O)N(Cc1cccs1)Cc1cccs1`, the Potency was “inactive”.
In the case of `COC(=O)CNC(c1ccccc1Cl)c1cc(Br)ccc1NC(=O)CCN1CCOCC1` (stereo unspecified), the Potency is reported as 25.1 µM (active).
With `C=CCn1c(SCC(=O)NCc2ccccc2)nnc1-c1cc(Br)ccc1O` the Potency was “inactive”.
For `Cn1c(=O)c2c(SCC(=O)N3CCc4ccccc43)nc(-c3ccc(Cl)cc3)nc2n(C)c1=O`, the Potency was “inactive”.
For `CCc1nc2c(cnn2-c2ccc(C)cc2)c(=O)n1-c1ccc(C)cc1`, the Potency was “inactive”.
For `O=C(CSc1ncc(CO)n1Cc1ccc(Cl)cc1)NCc1ccc(F)cc1`, the Potency was “inactive”.
`Cc1ccc(Cc2c(C)nc3nc(SCC(=O)NCCN4CCOCC4)nn3c2C)cc1` was tested, and the Potency was “inactive”.
For `CCN(CC(=O)NC(=O)NCc1ccccc1)Cc1nc2ccccc2c(=O)[nH]1`, the Potency was 89.1 µM (active).
With `O=C(CC1Oc2ccccc2NC1=O)NCc1ccc(F)cc1` (stereo unspecified) the Potency was “inactive”.
`Cc1ccc(CCNC(=O)c2ccc3c(c2)N(Cc2cc(C)ccc2C)C(=O)c2ccccc2S3=O)cc1` (stereo unspecified) was tested, and the Potency was “inactive”.
With `Cc1ccc(SCC(=O)Nc2ccc3oc(-c4ccccc4C)nc3c2)cc1` the Potency was “inactive”.
For `Cc1ccc(S(=O)(=O)n2cnc3ccccc32)c(C)c1`, the Potency was “inactive”.
With `Cc1ccsc1CN(C(=O)c1oc2ccc(Br)cc2c1C)C1CCS(=O)(=O)C1` (stereo unspecified) the Potency was “inactive”.
In the case of `Cc1ccc(CN2CCC(CNC(=O)c3cnn(-c4ccc(C)cc4)c3C3CCN(C(=O)OC(C)(C)C)CC3)CC2)cc1`, the Potency is reported as “inactive”.
For `O=C(Nc1nc2c(s1)CCCC2)c1ccccc1F`, the Potency was “inactive”.
In the case of `CSc1nc(-c2ccco2)nn1C(=O)c1ccccc1Cl`, the Potency is reported as 7.08 µM (active).
In the case of `CC(CN1CCOCC1)c1ccccc1` (stereo unspecified), the Potency is reported as “inactive”.
`CC(C)CCN1CCN(Cc2ccc(C(F)(F)F)cc2)CC1CCO` (stereo unspecified) was tested, and the Potency was “inactive”.
With `COC(=O)c1cc(NC(=O)c2cnc(SC)nc2-c2ccccc2)cc(C(=O)OC)c1` the Potency was “inactive”.
For `CN(C(=O)CSc1nc2ccc(NC(=O)COc3ccccc3)cc2s1)c1ccccc1`, the Potency was “inactive”.
In the case of `CCCC(=O)Nc1cc(C(=O)NCc2ccc(OC)cc2)ccc1S(=O)(=O)c1ccc(Cl)cc1`, the Potency is reported as “inactive”.
With `O=C(CSc1oc(-c2ccc(F)cc2)nc1S(=O)(=O)c1ccc(Br)cc1)NC1CCCCC1` the Potency was “inactive”.
For `COC(=O)c1scc(-c2ccc(C)cc2)c1S(=O)(=O)Nc1cc(Cl)c(OC)cc1OC`, the Potency was “inactive”.
With `O=C(NCc1ccco1)c1sc2cccc(F)c2c1Cl` the Potency was 39.8 µM (active).
With `O=C(CSc1nc2cc3c(cc2c(=O)n1CCC1=CCCCC1)OCO3)NCc1ccco1` the Potency was “inactive”.
`CC(C)Cn1c(C2CC(=O)N(c3ccccc3Cl)C2)nc2ccccc21` (stereo unspecified) was tested, and the Potency was “inactive”.
In the case of `O=S(=O)(Nc1ccc2nc(-c3ccco3)[nH]c2c1)c1ccccc1`, the Potency is reported as 10 µM (active).
In the case of `CCSc1nc(O)c(C(c2cccc(OC)c2)c2c(O)nc(SCC)[nH]c2=O)c(=O)[nH]1`, the Potency is reported as 5.01 µM (active).
With `CCn1cc(C(=O)N(C)Cc2ccccc2)c(=O)c2cc(S(=O)(=O)N3CCCCCC3)ccc21` the Potency was “inactive”.
For `COc1ccc(-c2nc3sc(CCNC(=O)C(C)(C)C)c(C)n3n2)cc1`, the Potency was “inactive”.
`CC1=C(c2ccc(Cl)cc2)S(=O)(=O)N=C1N1CCN(c2cc(C)ccc2C)CC1` was tested, and the Potency was “inactive”.
`O=C(Nc1ccc2c(c1)OCO2)c1cc(-c2cccc(Cl)c2)on1` was tested, and the Potency was “inactive”.
In the case of `CCOC(=O)c1ccc(-n2c(CCC(=O)O)ccc2-c2ccccc2)cc1`, the Potency is reported as 28.2 µM (active) and 50.1 µM (active).
For `COc1cccc(NC(=O)Nc2ccc3c(c2)N(C)C(=O)c2ccccc2S3)c1`, the Potency was “inactive”.
For `Cc1cc(C)c2c(NC(=O)C3CC3)nn(C)c2n1`, the Potency was “inactive”.
With `NC(=O)C1=C[C@H](c2csc3ccccc23)C[C@H](OCc2ccc(CO)cc2)O1` the Potency was “inactive”.
`O=C(COc1ccc(Cl)cc1)Nc1ccc2c(c1)OCO2` was tested, and the Potency was “inactive”.
`CCC(=O)Nc1c(C(=O)N2CCN(c3ccc(F)cc3)CC2)oc2ccccc12` was tested, and the Potency was “inactive”.
`COc1ccc(CN(Cc2ccc(OC)cc2)C(=O)c2cccs2)cc1` was tested, and the Potency was “inactive”.
In the case of `Cc1cccc(CSc2ccc(-c3cccs3)nn2)c1`, the Potency is reported as “inactive”.
With `CCOC(=O)C1CCN(c2nc3c(S(=O)(=O)c4ccc(CC)cc4)nnn3c3ccc(Cl)cc23)CC1` the Potency was “inactive”.
In the case of `COc1cc(Br)cc(/C=N/c2ncn[nH]2)c1O`, the Potency is reported as “inactive”.
